# Assay results as given in the supplement of paper PMC11417369.
# ± gives the standard deviation of the averaged measurements. The full ranking holds about 25,000 sequences; the median of “ln(normalized median fluorescence intensity)” is about 8.6, and the highest 2% start at about 10. For the sample, the highest values were picked, then their nearest neighbours and some sequences at random.
# Tested on: PfAP2-EXP AP2 domain (GST-tagged)
# Assay: gcPBM binding intensity (ln(normalized median fluorescence intensity)); higher = stronger DNA binding
# Summary of the method: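 GST-tagged P. falciparum DNA-binding domains, expressed in E. coli (about 25 μg on average), were applied for 1 h to an Agilent 4 × 180k array of primer-extended double-stranded 36-bp intergenic genomic probes plus negative controls. The binding buffer was 1× PBS with 1% milk, 0.2 mg/ml BSA, 0.5% salmon testes DNA and 0.03% Triton X-100. Bound protein was detected with Alexa488 anti-GST antibody and scanned at 488 nm. Binding intensity is the highest Masliner-normalised natural-log median intensity across replicate spots of either probe orientation.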
row,Sequence,gcPBM binding intensity (ln)
1,TCTTAAGGAAAAGAGTGTACAGAAATTTTTATTAAC [XGTACX_site6139],8.67 ± 0.48
2,CGCATAAAGACAAGAACACACATATAGATTGTAGTA [CACACA_site3693],8.27 ± 0.49
3,AATAAATTACTATGTACACACATAAGAGTATAAATA [CACACA_site6940],8.56 ± 0.32
4,TGATAATTTCATTTTGCATGTGACAATACAAGATGT [TGCATGCA_site203],8.59 ± 0.18
5,TAAATAATAATAAAATGTACATTATATATGTATATG [XGTACX_site8672],8.44 ± 0.36
6,TCATAAAAAGGAATCTTTAAGATATTTTATAAGCTC [XGTACX_negctrl_site18],8.06 ± 0.5
7,CATATAATAAATAATACACACATATTGTAAATATAT [CACACA_site5734],8.43 ± 0.44
8,CATATTAATATTATGGGTACATATAAATTTACATTC [XGTACX_site687],8.64 ± 0.38
9,TAATAAATAGGACACACACACATATATATATATTAT [CACACA_site4891],8.87 ± 0.52
10,TTAACAAAATATAGCACACATAAATATATATTTATG [CACACA_site351],8.66 ± 0.33
11,GAATTAATTTTAAAACGTACATGGGTGTATTTACAC [XGTACX_site5939],8.86 ± 0.3
12,AACTTTTAGAAGAACACACACATATAGATTATGACC [CACACA_site6256],8.8 ± 0.26
13,TTTTAATAATATGGATGTACATAAAAATAAATAAAT [XGTACX_site7937],9.04 ± 0.38
14,GTAAATATATAAACATGTACATATATAAATATATAA [XGTACX_site7262],8.51 ± 0.33
15,AAAAATAAGATATATACACACATATAAATATAAATA [CACACA_site7396],8.51 ± 0.38
16,ATTTATATTTTTTAATGTACATTTATATGTATACAA [XGTACX_site4555],8.78 ± 0.41
17,ATAAAAAAAAAAAAAAAATATATATATATATATATA [XGTACX_negctrl_site424],10.2 ± 0.32
18,TGGGAAAAAATATATGCACACCCCCCAAAAAAAAAA [CACACA_site8696],11.1 ± 0.35
19,TAATTTAAAAATTCCTGTACTCAGTTTTTTCTATTT [XGTACX_site4961],8.48 ± 0.39
20,TGGTATTAAGGAGAGGGTACAAAAAAAAAAAAAAAA [XGTACX_site1668],8.28 ± 0.49
21,CCCACTAAAAAACACACACACACACCCATATATATA [CACACA_site6140],8.98 ± 0.31
22,AAAATTAATAAATAAACACACATATATATATATATA [CACACA_site2598],10.1 ± 0.44
23,AACTGATTATTTTTTTGTACATATATAATAATATAT [XGTACX_site5953],8.61 ± 0.33
24,TATACATTATTATTATGTACTTAAATATATATTATA [XGTACX_site5173],8.35 ± 0.34

row,Sequence,gcPBM binding intensity (ln)
1,ATACATGAATAAATATGTACACATATAAAAACATAT [XGTACX_site2740],8.68 ± 0.23
2,AATATATATATACATACATGCATACATATATATATA [TGCATGCA_site784],9.8 ± 0.14
3,TTGTTCATCTTTTTTTTTTTTTTTTTTTTTTAAATC [CACACA_negctrl_site191],8.18 ± 0.62
4,TTTAAAAAATTATATTCACACACATACACATATATA [CACACA_site8076],8.51 ± 0.59
5,TATAAAAAAAACGAAAAAAAAAAAAAAAATACAGGA [TGCATGCA_negctrl_site585],8.54 ± 0.61
6,TATATATATATATATACATGCATACAATTTTATGAG [TGCATGCA_site466],10.2 ± 0.29
7,TAATTCGCAAAAGAAAGAAATTAAGAAAAAGAAAAA [XGTACX_negctrl_site614],8.32 ± 0.68
8,ATAGATATACATATCACACATATATATATATATATA [CACACA_site4985],10.2 ± 0.23
9,TAGATAGATTAAAATACATGCATATTATTAAAAAAT [TGCATGCA_site739],8.84 ± 0.13
10,AAAAAAAAAAAACACACACACATATATATATATATA [CACACA_site732],10.2 ± 0.38
11,TATATATTATATATATGTACTTATTTATTAATTTAT [XGTACX_site5253],8.29 ± 0.25
12,TATATAATACGAATTTGTACATATTAAATAAATTAT [XGTACX_site93],8.41 ± 0.37
13,TTTTTTTTTTTTTTTATAGTACATTACCAAAAAAAA [CACACA_negctrl_site1197],8.27 ± 0.39
14,ATAAATATACATTATACCGACCATGTGGATATTATA [XGTACX_negctrl_site241],8.43 ± 0.49
15,AATATGTTATAAATATGTTATAAATAATAAATAAAT [GTGCAC_negctrl_site135],8.45 ± 0.47
16,CTACATAAAAAAATATGTACATATATATATATATAT [XGTACX_site667],10 ± 0.46
17,TTTTTTTAATTAGTTTGTACATATTGTTATAATATA [XGTACX_site6294],8.56 ± 0.4
18,AGTGAAATTTTAGTCACACAGTTTTATCTTTAAGAA [CACACA_site5202],8.12 ± 0.52
19,AGGTGCAAAAATAAAACATGCAAAAATAAAAATGAA [TGCATGCA_site502],9.15 ± 0.44
20,GTATATAAGTATATATGTACATATATTTTATATATA [XGTACX_site4745],8.42 ± 0.23
21,ATATATATATATAAATGTACAGATATATTTTTTATT [XGTACX_site5445],10.21 ± 0.078
22,AGAATAATACAAAAATGTACATTAATAAAAAGATAG [XGTACX_site780],8.99 ± 0.42
23,TCAATAAATATACATACATGCATACATACATACATA [TGCATGCA_site197],8.72 ± 0.47
24,ATTTTGGAAATAATATGTACATATACATAATATATA [XGTACX_site4177],8.36 ± 0.29

row,Sequence,gcPBM binding intensity (ln)
1,CCTAAATAAATGGACACACACATATTTATATTTATA [CACACA_site6789],8.46 ± 0.45
2,TTTAATATATATATGTGTACATATAAATTATATATA [XGTACX_site8511],8.2 ± 0.23
3,TTCTCATCCTTACATACACACACATATATATATATA [CACACA_site7914],10.3 ± 0.11
4,ATGTGTGTATTTTATAGTACAGTTACAAGCATTTTT [XGTACX_site6351],8.57 ± 0.35
5,TGTATAAGGTTTTTACGTTTTGAAGGATGTATTGTT [CACACA_negctrl_site1245],8.59 ± 0.6
6,TATAAAAATATATTTACACACTATATATATCGAAAG [CACACA_site1700],8.52 ± 0.38
7,AATTATAAAAAAAAAAAAAAAAAAAAAAACTAAATG [CACACA_negctrl_site1379],8.11 ± 0.47
8,AACAGACGAAGACACACACACATATATATATATATA [CACACA_site1020],10.2 ± 0.21
9,TATATATATATATATACATGCATTTCTCATGTACAT [TGCATGCA_site621],10.2 ± 0.33
10,AATATTTTAAATATTGCATGCAATGAAAAATGTAAA [TGCATGCA_site139],10.2 ± 0.31
11,TTGATTAAAATTAGTACACACAAAATACATGCGGGG [CACACA_site5284],9.2 ± 0.3
12,ATATAAATAATATAAATACACACTAAAAAAAATATA [CACACA_site542],8.72 ± 0.51
13,ATATATAGATAATCAAGTACATAACAAGATATAAGA [XGTACX_site2186],8.81 ± 0.47
14,ATATCCTACTTCTAGTGTACATATATGGACTGATGA [XGTACX_site3683],8.87 ± 0.35
15,TAAAAGGATACATATACACACATATATATATATATA [CACACA_site2791],10.2 ± 0.42
16,TATATATATATATATACACACATATACATATTGTTT [CACACA_site3499],10.2 ± 0.32
17,TTTTTTTTTTGATGTTGTACATATATATTATATATA [XGTACX_site6377],8.55 ± 0.41
18,TATAAAATTTAAATTATACACACTTAAGTAACATCA [CACACA_site531],8.74 ± 0.35
19,CATAAAAATGGATACACACACATAATATATTTATAT [CACACA_site7669],8.61 ± 0.4
20,TACAAAAAAAAATAAAATACATATATATATATATAT [XGTACX_negctrl_site608],10.3 ± 0.18
21,AATGTGATAATATACACACACGCATATATATATATA [CACACA_site323],10.2 ± 0.2
22,TAAAGTGTAAAATTCACACACATATATATATATATA [CACACA_site4883],10.1 ± 0.36
23,TATAAATGATTAATTTGTACATATTTTACTTAATTG [XGTACX_site5271],8.18 ± 0.37
24,TCGTGTTTTAAAAAAATGAAGAAAAGTAAAAAAAAA [XGTACX_negctrl_site23],8.46 ± 0.67

row,Sequence,gcPBM binding intensity (ln)
1,TCATATTATAAAAAATGTACAAGGAAAAAATATATA [XGTACX_site337],9.06 ± 0.58
2,ACTAATAAAGGTGTAATACACACTATAAAAAGGAAT [CACACA_site1124],8.88 ± 0.57
3,ATTACAAATATAATATGTACTTAAATATAATTAAAA [XGTACX_site7038],8.17 ± 0.34
4,ATATAATATTTCATGTGGACACATTTTATGATTGTA [XGTACX_site8770],8.74 ± 0.38
5,AATATATGGTTCCTTGATATTAAATTCAATTTAATG [CACACA_negctrl_site71],8.41 ± 0.52
6,TTCTAGAAAACTGATCGTACAAATAAATATAGACAC [XGTACX_site2808],8.88 ± 0.28
7,TTTTTATGAAAATAAACACACGATTTATTATATATA [CACACA_site1311],8.27 ± 0.34
8,AGATTTAAATATCATACACACTTTATCTATAATACA [CACACA_site6581],8.32 ± 0.4
9,TTTTTATTTATATGATACTTATATATATATATATAT [CACACA_negctrl_site462],10.2 ± 0.16
10,TAATCAATTCAATATTGTACGATATTTACCTTTAAA [XGTACX_site4678],8.89 ± 0.42
11,ATATCACATATATATATATATATATATATATATATA [XGTACX_negctrl_site463],9.95 ± 0.61
12,AATAAAAAATATAACACAAATATGTATATATATATA [TGCATGCA_negctrl_site245],9.81 ± 0.34
13,CATATACGCAAACACACACACATATATATATATATA [CACACA_site501],10.2 ± 0.4
14,CCTAAATAAATGGACACACACATATATATATATATA [CACACA_site1439],10.2 ± 0.32
15,CATATATAGATATATACACACATACATACATACATA [CACACA_site7748],8.55 ± 0.38
16,AATTGAAAAGAATGAAGTACACATTTGATGATACAT [XGTACX_site5182],8.62 ± 0.33
17,TATTTAAAACTATACACATGCATTATATAAAGATAT [TGCATGCA_site702],8.79 ± 0.4
18,ATATATATATATAGTGCACACATATAAAATATATAT [CACACA_site8884],10.29 ± 0.021
19,ACATGTACAGAAATTTATATATATATATATATATAT [CACACA_negctrl_site1584],10.3 ± 0.33
20,TATTTATGTTCATATAAACACACGTAAAATTCAAGG [CACACA_site1538],8.62 ± 0.39
21,TATATATATATATAATGTACATATATATAATATACA [XGTACX_site1552],10.1 ± 0.27
22,TATTGTTATTAAAAATGTACATATAAATTTCTTATT [XGTACX_site1409],8.32 ± 0.33
23,TATTTTTTTTTTATATGTACATAATTTCAAATAAAT [XGTACX_site7747],8.62 ± 0.48
24,AAAAATAAAAAAAGCACACACATATATATATATATA [CACACA_site1885],10.2 ± 0.28
